PubChem BioAssay AID588342 (National Center for Advancing Translational Sciences (NCATS), 2011)
Among all 360,000 compounds or so, about 25,000 (6.9%) were called active. Inconclusive results (about 9%) are left out. Calls come from the whole dose curve; as a rule, active = well fitted inhibition curve with a large enough effect; inconclusive = small, poorly fitted or top-dose-only effect; inactive = flat fitted curve, though single readings scatter. The full list was thinned out, with actives kept by preference.

The compounds below were run against Luciferin 4-monooxygenase (Photinus pyralis) (UniProt P08659) (assay: qHTS profiling assay for firefly luciferase inhibitor/activator using purifed enzyme and Km concentrations of substrates (counterscreen for miR-21 project)). Settings: purified FLuc, luminescence inhibition; series mostly up to 57.5 µM; activity change, negative = inhibition: at the top concentration.
Chain of Luciferin 4-monooxygenase (Photinus pyralis) (P08659 whole entry, looked up): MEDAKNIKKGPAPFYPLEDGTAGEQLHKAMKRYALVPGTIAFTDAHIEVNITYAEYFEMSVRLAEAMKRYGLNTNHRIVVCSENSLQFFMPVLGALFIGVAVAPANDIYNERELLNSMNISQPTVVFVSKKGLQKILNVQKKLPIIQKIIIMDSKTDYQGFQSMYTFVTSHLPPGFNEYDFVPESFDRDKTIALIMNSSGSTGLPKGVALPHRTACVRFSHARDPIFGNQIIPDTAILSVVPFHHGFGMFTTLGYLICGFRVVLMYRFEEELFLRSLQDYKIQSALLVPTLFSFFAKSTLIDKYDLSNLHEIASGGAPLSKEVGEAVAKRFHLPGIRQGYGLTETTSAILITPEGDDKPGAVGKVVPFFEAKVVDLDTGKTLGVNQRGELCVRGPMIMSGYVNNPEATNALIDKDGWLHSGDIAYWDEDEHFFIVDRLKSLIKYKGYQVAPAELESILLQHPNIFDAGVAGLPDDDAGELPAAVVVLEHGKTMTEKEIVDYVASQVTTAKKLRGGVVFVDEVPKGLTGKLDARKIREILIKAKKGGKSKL
Excerpt: MLPCN Grant: 1 R21 NS059478-01 (miR-21 grant) Assay Provider: NCGC NCGC Assay Overview: Firefly (Photinus pyralis) luciferase is one of the most commonly used transcriptional reporters for a number of reasons. It is considered one of the more dynamically responsive reporters -that is, responsive to changes in reporter transcription - as it requires no post-translational modifications and is enzymatically active directly after protein synthesis (Wood, 1998). Additionally, the half-life of the luciferase protein is short relative to other reporter-gene products (Wood, 1995). Whereas reporters with long half-lives potentially allow for increased signal due to accumulation of reporter-gene product, once accumulated in the cell, dynamic changes in reporter-gene expression may be difficult to detect(Fan and Wood, 2007; Almond et al., 2004). It has been shown that wild-type P. pyralis luciferase has a half-life of approximately […] hours in mammalian cells (Thompson et al., 1991). Firefly luciferase reporter-gene assays are also generally considered one of the most sensitive assay types (Wood, 1995; Wood, 1998). Although light produced in a bioluminescence reaction is of lower intensity than that produced during fluorescence emission, this is offset by little to no background light inherent to luminescent assays. Thus the luciferase reporter can be expressed at much lower levels than fluorescent proteins while still providing robust signal. # However, it was initially observed, in 1991, by Thompson et al., that compounds that resemble the substrates of firefly luciferase (FLuc) can act as competitive inhibitors of the enzyme, and that these compounds, upon interaction with luciferase in the cell, can actually stabilize the protein and increase its half-life. Accumulated intracellular FLuc protein can be measured as an increase in luminescence signal, upon addition of detection reagents (which contain high concentrations of FLuc substrates) commonly used in high-throughput screening. In cell-based reporter gene assays that use FLuc as the reporter gene to quantitate the potential influence of a given compound against the target biology, this apparent increase in luminescence can mistakenly be interpreted as identification of a compound that is active against the target of interest. This is the case for the miR-21 FLuc reporter gene assay used to identify inhibitors of the miR-21 pathway (PubChem AID 2289) - compounds of interest will inhibit miR-21 biogenesis/expression or activity, and are identified by causing an increase in luminescence, due to increased FLuc translation. However, FLuc inhibitory compounds that stabilize the FLuc protein will give an identical read-out, making it difficult to distinguish compounds that are active against the target from those active against FLuc. Previous profiling work to determine the prevalence of compounds that affect FLuc enzymatic activity (PubChem AID 411) identified that ~3% of the MLSMR library (then at ~72K) inhibited FLuc. […] Since the MLSMR had grown to ~350K compounds, and since it was expected that a significant percentage of compounds found active in the miR-21 FLuc assay would be FLuc inhibitors, the library was screened for activity against FLuc using a biochemical assay of purified FLuc and KM concentrations of FLuc substrates (D-luciferin and ATP).
NCGC Assay Protocol Summary: Reagents: 50mM Tris acetate, pH 7.5; 10mM Mg acetate; 10uM D-luciferin (Sigma #L9504); 10uM ATP; 0.01% Tween-20; 0.05% BSA; 10nM P. pyralis luciferase (Sigma #L9506) Control compounds used were two known firefly luciferase inhibitors (compounds (2) and (5) in Auld et al., 2010), and DMSO. […]
Note: nearly all actives have a fitted effect of over 55% in size.
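Throughout, for activity change, negative = inhibition: plate controls were vehicle for no effect and reference inhibitor for full effect.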

SMILES | activity change, negative = inhibition | Potency
O=C(c1ccc(F)cc1)N1CCC(n2nnc3ccccc32)CC1 | – | 2.69 µM (active)
COc1ccc(-n2ccnc(NCCc3ccc(Cl)cc3)c2=O)cc1OC | -9.74% (inactive) | –
COc1ccc(N2CCN(S(=O)(=O)c3ccc(-c4coc(C)n4)cc3)CC2)cc1 | 3.39% (inactive) | –
CCC1CCCCN1S(=O)(=O)Cc1ccccc1Cl (stereo not given) | -1.4% (inactive) | –
CN(CC(=O)Nc1ccc(Cl)cc1)CC(=O)Nc1cccc2ccccc12 | 2.54% (inactive) | –
CCc1ccccc1NC(=O)c1ccc2nc(CCc3ccccc3)oc2c1 | -22.5% (inactive) | –
Cc1nc2ccc(S(=O)(=O)N(CC(=O)Nc3ccc(F)cc3)Cc3ccccc3)cc2s1 | 2.12% (inactive) | –
CCC(C)N(C)C1CCN(C(=S)Nc2ccc(OC)cc2)CC1 (stereo not given) | -4.4% (inactive) | –
O=C(Nc1cccc([N+](=O)[O-])c1)c1ccc2c(c1)OCO2 | – | 19 µM (active)
Cc1cc(C)cc(NC(=O)c2cnc3sc(N4CCCC4)nn3c2=O)c1 | -2.76% (inactive) | –
COc1ccc(C)cc1NC(=O)Nc1ccccc1SC | -11.6% (inactive) | –
CC(C)(C)NC(=O)CSc1nc(-c2ccc(F)cc2)cc(C(F)(F)F)n1 | 2.93% (inactive) | –
CNS(=O)(=O)c1ccc(NC(=O)Nc2ccc3c(c2)OCO3)cc1 | – | 6.01 µM (active)
CC(=O)c1ccc(S(=O)(=O)NCCC(=O)N2CCN(c3ccccn3)CC2)cc1 | 1.49% (inactive) | –
COCCNC(=O)C1CCN(S(=O)(=O)c2ccc3c(c2)OCCO3)CC1 | 0.983% (inactive) | –
c1ccc(NCc2cccc3ccccc23)nc1 | -16.5% (inactive) | –
CC(=O)c1ccc(NC(c2ccc(F)cc2)c2nnc(-c3ccccc3)o2)cc1 (stereo not given) | -2.01% (inactive) | –
COc1ccc(OCCn2cc(C(=O)C3CCCCC3)c3ccccc32)cc1 | 2.81% (inactive) | –
FC(F)(F)c1ccnc(Oc2ccc(C3=NCCS3)cc2)c1 | – | 3.38 µM (active)
COc1ccc(C(=O)Nc2ccnn2C2CCN(Cc3ccncc3)CC2)cc1 | -1.5% (inactive) | –
O=C(CSc1nc2c(c(=O)[nH]1)CN(Cc1ccc3c(c1)OCO3)CC2)Nc1cc(F)ccc1F | -4.96% (inactive) | –
COC(=O)c1ccccc1NC(=O)C(Cc1ccccc1)N1Cc2ccccc2C1=O (stereo not given) | -3.18% (inactive) | –
COc1ccc(Nc2nc(-c3cccnc3)nc3ccccc23)cn1 | 4.78% (inactive) | –
CC(NCCc1ccc(S(N)(=O)=O)cc1)C(=O)NCc1ccccc1 (stereo not given) | 2% (inactive) | –
O=C(CN1CCCCC1)Nc1ccccc1C(=O)NC1CC1 | -9.75% (inactive) | –
COc1ccc(-c2onc(C)c2C)cc1S(=O)(=O)NCCc1ccccc1 | -11.2% (inactive) | –
COc1ccc(C(=O)Nc2sc(C)c(C)c2CN2CCOCC2)cc1 | – | 23.9 µM (active)
COCCN1Cc2cccc(C(=O)Nc3ccccc3OC)c2C1=O | -1.7% (inactive) | –
COc1ccc(N(CCC(=O)NCCc2ccccc2)S(=O)(=O)c2ccc(C)cc2C)cc1 | -19.9% (inactive) | –
COc1ccc(CCN=C2SCC(=O)N2Cc2ccccc2)cc1OC | 1.96% (inactive) | –
